Molecules are shown by their SMILES. “And” between values parts separate entries of the source, which are not always exact repeats. Equal values may be shown once. The panel holds about 83,000 compounds, 20% with a hit somewhere; the sample as a whole holds those more often.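 Testing used 96-well plates and a 48-hour single-concentration exposure. Example: -40 means 40% of the starting cells died.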 Values without a mark were called inactive. The source made the active and inactive calls. Rule for the calls: active = growth percent below 10; inactive = the rest.

In the assay the test system is HL-60(TB) leukemia. In words: NCI-60 one-dose screen, 48 h (100 = growth as untreated, 0 = no growth, -100 = all killed). The conditions noted are these: 10 µM unless noted.
Regarding `CC(=O)C(CO)C(=O)Nc1ccccc1` (stereo not given), the growth was 100%.

On to `CC(C)CCC[C@@H](C)[C@H]1CC[C@H]2[C@@H]3CC=C4C[C@@H](C(C(=O)O)C(=O)O)CC[C@]4(C)[C@H]3CC[C@]12C`, for which the growth was -44.4% (active). In the case of `O=C1c2cc(Cl)ccc2S(=O)(=O)c2c(NCCCNCCO)nc3ccccc3c21`, the growth is -27% (active). Take `Cn1cc(C(=O)c2nc(-c3c[nH]c4ccccc34)no2)c2ccccc21`: the growth was 58.5%. Then `NC(CSC(c1ccccc1)(c1ccccc1)c1ccccc1)C(=O)NCC(=O)O` (stereo not given), with 55%.

`COC(=O)CNC(=O)C(=O)c1c(O)c(O)c(C(C)C)c2cc(C)c(-c3c(C)cc4c(C(C)C)c(O)c(O)c(C(=O)C(=O)NCC(=O)OC)c4c3O)c(O)c12`: the growth is 24.6%. Regarding `CCOC(=O)CSc1nnc(-c2cc3c([nH]c4ccccc43)c(-c3cccc(O)c3)n2)n1-c1ccc(C)cc1`, the growth was 45.3%. The value for `OB(O)c1cccc(-c2nc3ccc4[nH]ncc4c3c3c2CCCC3)c1F` was 32.1%. For the compound `CN(C)CCNc1nc2c3cc(Cl)ccc3nn2c2ccccc12`, the growth is 56.1%.

Consider `COc1ccc2c(c1)[nH]c(=O)c1c3cc(OC)c(OC)cc3cn21`, for which the growth is -18.9% (active). The value for `CS(=O)(=O)Nc1cc(-c2ccc3ncnc(Nc4c(Cl)ccc5c4OCO5)c3c2)cnc1Cl` was -4.02% (active). On to `COc1ccc(-c2[nH]nc(N)c2-c2cc(OC)c(OC)c(OC)c2)cc1`, for which the growth was -34.9% (active). On to `Cc1cc(NCc2cc(Nc3ccnc4cc(Cl)ccc34)ccc2F)nc(N2CCN(c3ccccc3)CC2)n1`, for which the growth was -40.7% (active).

For the compound `CC(C)N1CN2C(=S)NC3C2N(C1)C(=S)N3C` (stereo not given), the growth was 100%. On to `O=C(N/N=C/c1ccc(Cl)cc1Cl)c1ccccc1Nc1cccc(C(F)(F)F)c1`, for which the growth is 85.7%. Then `N#CC(C#N)=C/C=C/c1cccc([N+](=O)[O-])c1`, with -10.5% (active) and -9.74% (active); and `O=C(N/N=C/c1ccc2c(c1)OCO2)c1ccncc1`, with 115% and 225%. The value for `C#CC[C@@H]1C[C@]2(C)[C@H]3CC=C4[C@H]5[C@@H](C)[C@H](C)CC[C@]5(C(=O)NCCCCN)CC[C@@]4(C)[C@]3(C)CC[C@H]2C(C)(C)[C@H]1OC(C)=O` was 21.3%; that for `CC(=O)O[C@H]1CC[C@]2(C)C3=C(C(=O)C[C@H]2C1(C)C)[C@]1(C)CC[C@H]([C@H](C)CCC(=O)O)[C@@]1(C)CC3=O` was 108%. Then `COC(=O)C1(O)NC(=C(C#N)C#N)C(C#N)=C1C(=O)c1ccc(OC)c(OC)c1` (stereo not given), with 79%; and `COc1ccc(C2CC(c3cccc(OC)c3)=NN2C(=O)c2cc(OC)c(OC)c(OC)c2)cc1` (stereo not given), with -44.1% (active).

Take `O=C1Nc2ccc(C(=O)O)c(O)c2C1=O`: the growth was 99.8%. Then `Nc1c(Br)cc(Br)cc1-c1n[nH]c(=O)[nH]c1=O`, with 94.4%; and `C=C1C(=O)O[C@H]2[C@H]1CC/C(Cn1cc(CNCCc3c[nH]c4ccccc34)nn1)=C\CC[C@@]1(C)O[C@@H]21`, with 26.1%. The value for `O=C(/C=C/c1cccc2ccccc12)Nc1ncc(Cc2ccccc2)s1` was -11% (active).
